Inconclusive results are not listed. Where a structure was tested more than once in an assay, its records may differ in their call. The source made the active and inactive calls. The calls were made as follows, unless noted: active = hit-call score of the fitted dose curve at least 0.9, where 1 is the maximum; inactive = score below 0.9.
Legend:
[1] = target: Nuclear respiratory factor 1 (Homo sapiens) (UniProt Q16656); assay: ATG_NRF1_CIS: Attagene CIS-FACTORIAL HepG2 Assay for human Nuclear Respiratory Factor 1 (NRF1) Orphan Gene (AID 2282987); conditions: HepG2 NRF1 cis-element reporter, Attagene multiplex; actives raise or lower the signal
How it was run: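 Cells (HepG2, transient MRTU transfection) are exposed to compound for 24 h, then RNA isolated and reporter mRNA amplified and fluorescently labelled. Fragments are separated by capillary electrophoresis; signal change is fitted bidirectionally relative to DMSO.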

[2] = ATG_NFI_CIS: Attagene CIS-FACTORIAL HepG2 Assay for human Nuclear Factor I (NFI) (AID 2282989); conditions: HepG2 cis-regulatory reporter, NFI response element transcription; actives raise or lower the signal
How it was run: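 Transient MRTU transfection of HepG2 → 24 h chemical dosing → total RNA, oligo(dT) RT → PCR, 6-FAM primer extension, HpaI cut → capillary electrophoresis. Endpoint fitted bidirectionally relative to DMSO.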

[3] = ATG_NF_kB_CIS: Attagene CIS-FACTORIAL HepG2 Assay for human Nuclear Factor Kappa B (NF-kB) (AID 2282991); conditions: HepG2 Attagene cis-factorial NF-kB reporter mRNA; actives raise or lower the signal
How it was run: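 Measures mRNA induction of an NF-kB-responsive cis-element reporter in HepG2 cells transfected with multiple reporter units, sampled 24 h post-dosing; quantified by fluorescence after RT-PCR and capillary electrophoresis, fitted for activation or inhibition against DMSO.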

[4] = ATG_NRF2_ARE_CIS: Attagene CIS-FACTORIAL HepG2 Assay for human Nuclear Factor Erythroid 2 Related Factor 2 (NFR2) response to Antioxidant Response Elements (ARE) (AID 2282992); conditions: HepG2 Attagene ARE/NRF2 reporter, transcription factor activity; actives raise or lower the signal
How it was run: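 Using transiently transfected HepG2 cells exposed for 24 h, reporter mRNA levels were determined by RT-PCR with fluorescent primer extension and capillary electrophoresis, analysed for gain or loss of signal against DMSO.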

[5] = ATG_Oct_MLP_CIS: Attagene CIS-FACTORIAL HepG2 Assay for human Octamer-Binding Transcription Factor (Oct) (AID 2282993); conditions: HepG2 Attagene cis-factorial Oct reporter, mRNA; actives raise or lower the signal
How it was run: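 Transient MRTU transfection of HepG2 → 24 h compound treatment → RNA isolation, reverse transcription, PCR → 6-FAM primer extension, HpaI digest → capillary electrophoresis. Activity fitted both directions against DMSO.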

[6] = target: Cellular tumor antigen p53 (Homo sapiens) (UniProt P04637); assay: ATG_p53_CIS: Attagene CIS-FACTORIAL HepG2 Assay for human p53 Transcription Factor (AID 2282994); conditions: HepG2 p53 cis-element reporter, Attagene mRNA; actives raise or lower the signal
How it was run: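 In HepG2 cells, reporter transcription units under cis-regulatory promoters were transiently introduced. Following 24 h treatment, RNA was processed to labelled, digested cDNA fragments read by capillary electrophoresis; fitting was bidirectional versus DMSO.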

[7] = BSK_3C_TissueFactor: BioMAP Diversity Plus: 3C Assay for Tissue Factor Biomarker Activity (AID 2282997); conditions: BioMAP 3C HUVEC, tissue factor biomarker readout; actives raise or lower the signal
How it was run: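 HUVEC, 3C system, 24 h post-dose; Tissue Factor by ELISA; bidirectional fit vs DMSO baseline.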

[8] = BSK_3C_uPAR: BioMAP Diversity Plus: 3C Assay for Urokinase-type plasminogen activator receptor (uPAR) Biomarker Activity (AID 2282998); conditions: BioMAP 3C HUVEC, uPAR biomarker ELISA; actives raise or lower the signal
How it was run: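 ELISA readout of uPAR on human vascular endothelium (umbilical vein primary cells), taken 24 h after chemical dosing. Increases and decreases are both fitted relative to DMSO vehicle.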

[9] = BSK_3C_VCAM1: BioMAP Diversity Plus: 3C Assay for Vascular cell adhesion molecule 1 (VCAM1) Biomarker Activity (AID 2282999); conditions: BioMAP 3C HUVEC, VCAM1 ELISA, cytokine-stimulated; actives raise or lower the signal
How it was run: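 Activity fitted in both directions relative to DMSO, with ELISA measurement of the surface marker on primary HUVEC (3C) at 24 h post-treatment; parallel SRB staining (0.1% SRB, TCA-fixed, 560 nm) flagged overt cytotoxicity.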

[10] = BSK_4H_Eotaxin3: BioMAP Diversity Plus: 4H Assay for Eotaxin 3 Biomarker Activity (AID 2283000); conditions: primary human endothelial cells (HUVEC); actives raise or lower the signal;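 also: CCL26 protein level quantified by ELISA in parallel with SRB cytotoxicity check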
How it was run: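 Readout is Eotaxin-3 (CCL26) level by ELISA in primary human umbilical vein endothelial cells harvested 24 h after chemical exposure; activity fitted in both directions against DMSO control.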

[11] = target: human Peroxisome Proliferator-activated Receptor alpha (PPARa), PPARA (gene 5465) (UniProt Q07869); assay: ATG_PPARa_TRANS: Attagene TRANS-FACTORIAL HepG2 Assay for human Peroxisome Proliferator-activated Receptor alpha (PPARa) (AID 2283001; active = hit-call score of the fitted dose curve at least 0.9, where 1 is the maximum;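 as to AC50: potency for gain of reporter signal over DMSO so agonist or activator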)
How it was run: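 Transfected HepG2 cells treated with test chemical for 24 h. RNA isolated, reverse-transcribed with oligo(dT), PCR-amplified, FAM-labelled and HpaI-digested. Fragments sized by capillary electrophoresis; gain-of-signal fit relative to DMSO.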

[12] = read-out: Intercellular Adhesion Molecule 1 (ICAM1), ICAM1 (gene 3383); assay: BSK_3C_ICAM1: BioMAP Diversity Plus: 3C Assay for Intercellular Adhesion Molecule 1 (ICAM1) Biomarker Activity (AID 2283003); conditions: primary human endothelial cells (HUVEC); actives raise or lower the signal
How it was run: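 ELISA read-out of ICAM-1; HUVEC (primary human), 3C system, 24 h post-dosing; bidirectional fit vs DMSO baseline.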

[13] = BSK_3C_Proliferation: Cell Proliferation Assessment in the BioMAP Diversity Plus: 3C Assay (AID 2283006); conditions: primary human endothelial cells (HUVEC)
How it was run: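 HUVEC, sub-confluent; 48 h chemical exposure; 10% TCA fix, 0.1% SRB stain, A560 total protein. Gain or loss of signal fitted both directions vs DMSO control.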

[14] = target: Nuclear receptor subfamily 1 group I member 2 (Homo sapiens) (UniProt O75469); assay: ATG_PXR_TRANS: Attagene TRANS-FACTORIAL HepG2 Assay for human Pregnane X Receptor (PXR) (AID 2283008; active = hit-call score of the fitted dose curve at least 0.9, where 1 is the maximum)
How it was run: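 Multiplexed TRANS reporter panel in HepG2; this component tracks PXR-Gal4-driven reporter mRNA after 24 h dosing, measured by RT-PCR with capillary electrophoresis fluorescence, fitted against DMSO.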

[15] = target: human Peroxisome Proliferator-activated Receptor delta (PPARd), PPARD (gene 5467) (UniProt Q03181); assay: ATG_PPARd_TRANS: Attagene TRANS-FACTORIAL HepG2 Assay for human Peroxisome Proliferator-activated Receptor delta (PPARd) (AID 2283002; active = hit-call score of the fitted dose curve at least 0.9, where 1 is the maximum)
How it was run: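 Transient HepG2 transfection (multiple GAL4-UAS RTUs, chimeric receptor-Gal4); 24 h dosing; total RNA → oligo(dT) RT → PCR → 6-FAM primer extension → HpaI cut → CE. Positive direction vs DMSO.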

[16] = target: human Retinoic Acid Receptor beta (RARb), RARB (gene 5915) (UniProt P10826); assay: ATG_RARb_TRANS: Attagene TRANS-FACTORIAL HepG2 Assay for human Retinoic Acid Receptor beta (AID 2283004; active = hit-call score of the fitted dose curve at least 0.9, where 1 is the maximum)
How it was run: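 Readout is reporter mRNA induction: RNA reverse-transcribed, PCR-amplified, FAM-labelled, HpaI-cut and resolved by capillary electrophoresis. Transiently transfected HepG2 cells carrying exogenous NR–Gal4 chimeras were dosed for 24 h; activity fitted upward relative to DMSO.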

[17] = target: Retinoic acid receptor alpha (Homo sapiens) (UniProt P10276); assay: ATG_RARa_TRANS: Attagene TRANS-FACTORIAL HepG2 Assay for human Retinoic Acid Receptor alpha (RARa) (AID 2283005; active = hit-call score of the fitted dose curve at least 0.9, where 1 is the maximum)
How it was run: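 Reporter transcripts, measured by RT-PCR with fluorescent labeling and capillary electrophoresis after 24 h dosing, reflect activity of an exogenous human RARa–GAL4 fusion in transiently transfected HepG2. Fitted for increase relative to DMSO.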

[18] = target: Peroxisome proliferator-activated receptor gamma (Homo sapiens) (UniProt P37231); assay: ATG_PPARg_TRANS: Attagene TRANS-FACTORIAL HepG2 Assay for human Peroxisome Proliferator-activated Receptor-gamma (PPARg) (AID 2283007; active = hit-call score of the fitted dose curve at least 0.9, where 1 is the maximum)
How it was run: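 Gain-of-signal endpoint relative to DMSO, derived from reporter mRNA levels quantified by RT-PCR and capillary electrophoresis. Cells were HepG2 transiently expressing a chimeric NR-Gal4 construct with GAL4-UAS reporters, exposed to chemicals for 24 h.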

[19] = target: human Retinoic Acid Receptor gamma (RARg), RARG (gene 5916) (UniProt P13631); assay: ATG_RARg_TRANS: Attagene TRANS-FACTORIAL HepG2 Assay for human Retinoic Acid Receptor gamma (RARg) (AID 2283009; active = hit-call score of the fitted dose curve at least 0.9, where 1 is the maximum)
How it was run: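 Readout: reporter transcript levels via RT-PCR, 6-FAM primer-extension labelling, HpaI digestion and capillary electrophoresis. Cells: HepG2 carrying transfected RARg-GAL4 chimera plus UAS reporter set. Dosing 24 h; DMSO negative control.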

[20] = target: Myc proto-oncogene protein (Homo sapiens) (UniProt P01106); assay: ATG_Myc_CIS: Attagene CIS-FACTORIAL HepG2 Assay for human Myelocytomatosis (Myc) Proto-Oncogene Transcription Factor (AID 2282990); conditions: HepG2, Attagene cis-reporter transcription factor activity; actives raise or lower the signal
How it was run: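 HepG2, transient MRTU transfection (cis promoters, endogenous TFs); 24 h dosing; TriZol RNA → oligo(dT) RT → PCR → 6-FAM primer extension → HpaI cut → CE. Bidirectional fit vs DMSO.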

Measured: AC50

Nuclear receptor subfamily 1 group I member 2 (Homo sapiens), sequence (O75469 whole entry, looked up, the tested form may be a part): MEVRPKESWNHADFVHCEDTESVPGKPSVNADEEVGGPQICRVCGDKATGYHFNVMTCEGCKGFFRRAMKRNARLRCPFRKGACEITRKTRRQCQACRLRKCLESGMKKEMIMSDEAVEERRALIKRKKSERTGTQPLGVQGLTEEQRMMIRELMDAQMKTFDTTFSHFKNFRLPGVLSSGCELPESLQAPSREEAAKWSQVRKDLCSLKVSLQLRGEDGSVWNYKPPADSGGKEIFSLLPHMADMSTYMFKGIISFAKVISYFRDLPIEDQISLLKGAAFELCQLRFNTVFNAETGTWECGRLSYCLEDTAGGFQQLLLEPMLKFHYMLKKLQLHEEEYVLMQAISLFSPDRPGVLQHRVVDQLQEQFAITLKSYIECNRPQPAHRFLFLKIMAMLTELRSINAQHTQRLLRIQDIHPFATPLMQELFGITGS
Cellular tumor antigen p53 (Homo sapiens), sequence (P04637 whole entry, looked up, the tested form may be a part): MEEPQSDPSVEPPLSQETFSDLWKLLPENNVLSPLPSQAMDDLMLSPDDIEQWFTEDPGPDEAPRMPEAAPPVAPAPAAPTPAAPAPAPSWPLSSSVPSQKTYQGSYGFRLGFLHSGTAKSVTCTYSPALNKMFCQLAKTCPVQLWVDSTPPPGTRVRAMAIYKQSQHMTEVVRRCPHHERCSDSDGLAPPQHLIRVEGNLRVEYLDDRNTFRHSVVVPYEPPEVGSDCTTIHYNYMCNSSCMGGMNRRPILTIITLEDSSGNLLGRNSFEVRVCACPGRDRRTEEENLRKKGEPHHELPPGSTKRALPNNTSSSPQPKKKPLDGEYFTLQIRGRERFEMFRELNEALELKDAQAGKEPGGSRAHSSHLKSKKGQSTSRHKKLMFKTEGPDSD
Retinoic acid receptor alpha (Homo sapiens), sequence (P10276 whole entry, looked up, the tested form may be a part): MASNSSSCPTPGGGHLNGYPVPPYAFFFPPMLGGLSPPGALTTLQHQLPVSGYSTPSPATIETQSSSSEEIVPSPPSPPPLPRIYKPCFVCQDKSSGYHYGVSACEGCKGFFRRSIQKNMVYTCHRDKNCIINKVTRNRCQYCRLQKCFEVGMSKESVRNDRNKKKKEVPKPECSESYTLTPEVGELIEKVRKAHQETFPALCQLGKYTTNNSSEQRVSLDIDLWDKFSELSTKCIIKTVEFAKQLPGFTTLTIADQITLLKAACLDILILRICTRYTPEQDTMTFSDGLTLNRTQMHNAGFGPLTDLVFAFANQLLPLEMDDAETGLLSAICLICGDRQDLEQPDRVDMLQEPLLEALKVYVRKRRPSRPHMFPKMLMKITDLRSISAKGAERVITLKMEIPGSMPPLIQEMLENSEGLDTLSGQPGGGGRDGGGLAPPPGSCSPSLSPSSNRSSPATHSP
Nuclear respiratory factor 1 (Homo sapiens), sequence (Q16656 whole entry, looked up, the tested form may be a part): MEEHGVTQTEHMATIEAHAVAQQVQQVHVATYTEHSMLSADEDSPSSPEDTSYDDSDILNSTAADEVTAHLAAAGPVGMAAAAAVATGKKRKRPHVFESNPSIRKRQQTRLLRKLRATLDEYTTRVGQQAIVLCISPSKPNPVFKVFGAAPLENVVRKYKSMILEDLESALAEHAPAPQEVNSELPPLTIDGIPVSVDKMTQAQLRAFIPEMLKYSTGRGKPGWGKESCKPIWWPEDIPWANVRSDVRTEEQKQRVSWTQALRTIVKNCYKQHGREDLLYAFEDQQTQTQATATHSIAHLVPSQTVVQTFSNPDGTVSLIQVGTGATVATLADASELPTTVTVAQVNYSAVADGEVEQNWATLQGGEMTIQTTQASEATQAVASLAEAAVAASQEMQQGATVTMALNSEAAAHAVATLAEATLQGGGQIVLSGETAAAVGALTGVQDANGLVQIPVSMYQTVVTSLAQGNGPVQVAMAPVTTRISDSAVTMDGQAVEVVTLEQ
human Retinoic Acid Receptor beta (RARb), RARB (gene 5915), sequence (P10826 whole entry, looked up, the tested form may be a part): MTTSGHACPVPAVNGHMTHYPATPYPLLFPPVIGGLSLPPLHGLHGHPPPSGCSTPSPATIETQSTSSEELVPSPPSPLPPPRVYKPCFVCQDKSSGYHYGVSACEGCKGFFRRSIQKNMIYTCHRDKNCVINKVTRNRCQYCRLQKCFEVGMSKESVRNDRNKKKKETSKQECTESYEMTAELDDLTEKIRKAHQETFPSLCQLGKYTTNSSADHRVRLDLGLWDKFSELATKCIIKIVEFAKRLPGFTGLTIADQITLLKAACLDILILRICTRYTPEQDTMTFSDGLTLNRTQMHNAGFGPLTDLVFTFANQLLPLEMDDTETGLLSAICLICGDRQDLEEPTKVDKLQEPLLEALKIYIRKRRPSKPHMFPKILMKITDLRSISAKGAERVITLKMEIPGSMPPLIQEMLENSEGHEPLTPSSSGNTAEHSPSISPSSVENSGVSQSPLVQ
Peroxisome proliferator-activated receptor gamma (Homo sapiens), sequence (P37231 whole entry, looked up, the tested form may be a part): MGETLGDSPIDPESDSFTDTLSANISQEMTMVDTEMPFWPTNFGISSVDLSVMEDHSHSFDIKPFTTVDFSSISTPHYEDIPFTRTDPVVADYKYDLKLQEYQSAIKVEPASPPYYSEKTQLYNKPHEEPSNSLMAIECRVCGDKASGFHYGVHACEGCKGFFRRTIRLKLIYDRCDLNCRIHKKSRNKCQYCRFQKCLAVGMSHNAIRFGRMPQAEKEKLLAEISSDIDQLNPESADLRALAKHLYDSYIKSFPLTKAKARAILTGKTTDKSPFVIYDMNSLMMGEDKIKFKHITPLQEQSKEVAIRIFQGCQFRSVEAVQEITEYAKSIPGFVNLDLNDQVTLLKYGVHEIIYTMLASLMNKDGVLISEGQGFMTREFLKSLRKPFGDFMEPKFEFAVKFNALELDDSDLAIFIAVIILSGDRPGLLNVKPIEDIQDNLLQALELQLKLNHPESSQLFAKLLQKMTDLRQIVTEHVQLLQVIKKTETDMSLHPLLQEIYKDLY
human Peroxisome Proliferator-activated Receptor delta (PPARd), PPARD (gene 5467), sequence (Q03181 whole entry, looked up, the tested form may be a part): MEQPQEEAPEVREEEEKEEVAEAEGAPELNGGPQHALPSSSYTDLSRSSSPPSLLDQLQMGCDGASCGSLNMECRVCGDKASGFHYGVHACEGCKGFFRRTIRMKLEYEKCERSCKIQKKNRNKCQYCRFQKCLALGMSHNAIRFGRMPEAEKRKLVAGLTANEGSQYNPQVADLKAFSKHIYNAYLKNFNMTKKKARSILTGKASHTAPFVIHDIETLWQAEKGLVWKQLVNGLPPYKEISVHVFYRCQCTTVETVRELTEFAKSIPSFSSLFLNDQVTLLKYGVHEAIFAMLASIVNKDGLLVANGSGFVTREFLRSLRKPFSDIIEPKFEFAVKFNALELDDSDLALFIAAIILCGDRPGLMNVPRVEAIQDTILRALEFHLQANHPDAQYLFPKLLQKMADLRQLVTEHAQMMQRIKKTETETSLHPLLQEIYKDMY
Myc proto-oncogene protein (Homo sapiens), sequence (P01106 whole entry, looked up): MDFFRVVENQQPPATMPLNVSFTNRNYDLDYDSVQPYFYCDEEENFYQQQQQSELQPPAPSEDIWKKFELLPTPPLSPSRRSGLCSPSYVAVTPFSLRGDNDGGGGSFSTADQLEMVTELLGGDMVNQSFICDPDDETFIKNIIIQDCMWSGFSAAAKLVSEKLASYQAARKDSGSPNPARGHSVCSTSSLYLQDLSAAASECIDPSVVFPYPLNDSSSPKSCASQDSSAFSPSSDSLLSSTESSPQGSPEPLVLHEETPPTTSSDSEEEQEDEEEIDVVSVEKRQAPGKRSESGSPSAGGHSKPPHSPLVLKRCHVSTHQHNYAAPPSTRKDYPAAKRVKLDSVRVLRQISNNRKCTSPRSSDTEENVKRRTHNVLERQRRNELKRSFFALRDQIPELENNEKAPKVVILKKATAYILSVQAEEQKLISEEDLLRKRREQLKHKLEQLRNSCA
human Peroxisome Proliferator-activated Receptor alpha (PPARa), PPARA (gene 5465), sequence (Q07869 whole entry, looked up, the tested form may be a part): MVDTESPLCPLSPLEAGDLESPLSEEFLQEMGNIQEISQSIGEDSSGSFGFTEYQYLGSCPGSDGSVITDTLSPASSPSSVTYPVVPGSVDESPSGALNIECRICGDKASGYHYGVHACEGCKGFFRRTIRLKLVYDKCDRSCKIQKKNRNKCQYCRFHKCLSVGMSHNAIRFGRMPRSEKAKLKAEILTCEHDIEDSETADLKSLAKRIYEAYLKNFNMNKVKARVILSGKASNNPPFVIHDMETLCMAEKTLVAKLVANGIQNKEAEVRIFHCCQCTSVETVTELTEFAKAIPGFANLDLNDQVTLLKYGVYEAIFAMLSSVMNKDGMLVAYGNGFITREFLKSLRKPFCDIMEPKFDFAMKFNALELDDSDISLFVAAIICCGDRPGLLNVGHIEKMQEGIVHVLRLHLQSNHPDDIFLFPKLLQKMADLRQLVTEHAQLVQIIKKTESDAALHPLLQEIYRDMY
human Retinoic Acid Receptor gamma (RARg), RARG (gene 5916), sequence (P13631 whole entry, looked up, the tested form may be a part): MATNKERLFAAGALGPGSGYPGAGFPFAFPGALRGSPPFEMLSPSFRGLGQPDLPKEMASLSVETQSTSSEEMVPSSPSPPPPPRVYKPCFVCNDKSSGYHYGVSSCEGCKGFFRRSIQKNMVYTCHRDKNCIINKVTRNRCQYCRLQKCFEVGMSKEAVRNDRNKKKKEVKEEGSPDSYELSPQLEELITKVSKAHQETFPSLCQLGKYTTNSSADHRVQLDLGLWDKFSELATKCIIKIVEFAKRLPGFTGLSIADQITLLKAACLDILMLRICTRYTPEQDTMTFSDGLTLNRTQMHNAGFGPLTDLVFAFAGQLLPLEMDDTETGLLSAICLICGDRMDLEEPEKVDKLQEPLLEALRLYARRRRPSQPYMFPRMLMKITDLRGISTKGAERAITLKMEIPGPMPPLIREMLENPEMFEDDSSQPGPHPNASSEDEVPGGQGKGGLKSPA

O=C(O)c1cccc(C[C@@H]2COc3ccc(OCc4nc5cc(F)ccc5s4)cc3[C@@H]2O)c1
active: [3] 100 µM | [4] 32.3 µM | [5] 159 µM
not listed: [15] | [16] | [17] | [18] | [19] | [20]
inactive: all other assays above

C[Si](C)(C)C(F)(F)C(F)(F)C(F)(F)F
not listed: [20]
inactive: all other assays above

OC(CCl)CCl
not listed: [14] | [15] | [16] | [17] | [18] | [19] | [20]
inactive: all other assays above

COCc1nnc(-c2ccc[n+]([O-])c2)n1-c1c(Cl)c(Cl)cc2[nH]c(=O)c(=O)[nH]c12
inactive: [1] | [2] | [20] | [5] | [7] | [8] | [9] | [10] | [12] | [13] | [14]

CNC(C)=O
inactive: [1] | [2] | [20] | [5] | [7] | [8] | [9] | [10] | [15] | [12] | [13]

C[C@]12C=CC(=O)C=C1CC[C@H]1[C@@H]3C[C@@H](O)[C@](O)(C(=O)CO)[C@@]3(C)C[C@H](O)[C@@]12F
not listed: [3] | [15] | [16] | [17] | [18] | [19]
inactive: all other assays above

c1ccc2ncccc2c1
not listed: [3] | [4] | [14] | [15] | [16] | [17] | [18] | [19]
inactive: all other assays above

CCCCCCCCCCCCCCCCOS(=O)(=O)O
active: [2] 24.6 µM | [6] 24.9 µM | [11] 9.15 µM | [18] 16.9 µM
not listed: [3] | [4] | [15] | [16] | [17] | [19]
inactive: all other assays above

Cc1cccc(O)c1C
inactive: [1] | [2] | [5] | [6] | [7] | [8] | [9] | [10] | [11] | [15] | [12] | [16] | [17] | [13] | [18] | [14] | [19]
active: [6] 168 µM
